TrxR1 substrate: is turned over as a substrate by rat TrxR1; 0.01% of 390,000 active; AID 588456; purified TrxR1 substrate turnover, NADPH consumption readout; Potency, µM (doses to about 114 µM), inactives show at the top dose activity change, negative = substrate turnover; O89049; also: % is scaled to controls: 0 for no effect and ±100 for the full control effect; nearly all actives have a fitted effect of over 50% in size
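Rat TrxR1, dispensed at 90 nM, was prereduced with 400 uM NADPH (final) for 5 min at ~22 deg C, then incubated with compound 15 min before 400 uM selenite. A first-read NADPH fluorescence drop versus no-compound background flagged substrates.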
rTrxR1 inhibitor: rat TrxR1 inhibition; 1% of 390,000 active; recombinant rTrxR1, NADPH fluorescence consumption, selenite substrate; Potency, µM (series often up to 114 µM), inactives show at the top dose activity change, negative = inhibition, hits mostly inhibitors; also: % is scaled to controls: 0 for no effect and ±100 for the full control effect; nearly all actives have a fitted effect of over 65% in size
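Rat TrxR1 (90 nM in the dispensed reagent) was pre-reduced with 400 uM NADPH for 5 min at room temperature, then incubated with compound for 15 min. After 400 uM selenite was added, NADPH fluorescence (Ex 340/Em 450 nm) was followed for 8 min.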
GCN5L2 inh: inhibitors of human GCN5L2 histone acetyltransferase. Q92830. GCN5L2 HAT assay, ThioGlo1 CoA-SH fluorescence. Potency, µM (top dose mostly 58.9 µM), for the others: at the highest dose activity change, negative = inhibition, actives largely listed as inhibitors. 0.21% of 390,000 active. AID 504327; also: % is scaled to controls: 0 for no effect and ±100 for the full control effect
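Fluorescence readout, Ex340nm/Em540nm: ThioGlo1 (50uM final) reacts with free CoA thiol released as 20nM GCN5L2 acetylates H3(1-25) peptide (75uM) using acetyl-CoA (70uM). Compound and enzyme sat 15 min beforehand; 20 min room-temperature reaction.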
VDR inhibitor: blocks the human vitamin D receptor. P11473. VDR-SRC2-3 peptide fluorescence polarization, 2 h. Potency, µM, without a hit: max response, negative = inhibition, actives largely listed as inhibitors. 0.93% of 400,000 active; also: % is scaled to controls: 0 for no effect and ±100 for the full control effect
Target sequence (P11473 whole entry, looked up): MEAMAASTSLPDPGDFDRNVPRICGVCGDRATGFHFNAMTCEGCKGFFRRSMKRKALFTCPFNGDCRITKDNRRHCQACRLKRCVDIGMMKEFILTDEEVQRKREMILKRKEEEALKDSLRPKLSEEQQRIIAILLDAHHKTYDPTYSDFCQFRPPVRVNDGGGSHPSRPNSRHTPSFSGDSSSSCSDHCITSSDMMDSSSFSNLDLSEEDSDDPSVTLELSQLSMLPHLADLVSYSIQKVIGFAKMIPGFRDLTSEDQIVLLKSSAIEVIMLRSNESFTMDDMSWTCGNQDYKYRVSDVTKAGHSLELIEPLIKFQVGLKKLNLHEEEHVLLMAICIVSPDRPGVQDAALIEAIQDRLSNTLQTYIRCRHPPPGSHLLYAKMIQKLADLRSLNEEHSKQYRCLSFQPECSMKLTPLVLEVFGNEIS
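Fluorescence polarization assay measuring small-molecule disruption of VDR binding to the coregulator peptide SRC2-3. Compounds were pin-transferred (23 nl) into the reagent mix and incubated 2 h at room temperature before reading.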
VDR confirm: confirmation of human vitamin D receptor inhibitors. shares compounds with VDR inhibitor. VDR-coactivator inhibition assay, qHTS confirmation. Potency, µM, hits mostly inhibitors. 89% of 840 active. AID 602199
VDR FP fluor: confirmation of human VDR-coactivator binding inhibitors, fluorescein label. 48% of 840 active. AID 602200. shares compounds with VDR inhibitor. Potency, µM (series often up to 57.1 µM), for inactives: at the highest dose activity change, negative = inhibition, actives largely listed as inhibitors. VDR-coactivator binding, fluorescein fluorescence polarization
VDR bla: confirmation of human vitamin D receptor inhibitors in reporter cells | 23% of 840 active | VDR beta-lactamase reporter cells, FRET ratio; cells co-treated with VDR agonist LG190178 | shares compounds with VDR inhibitor | Potency, µM (series often up to 46.1 µM), for inactives: at the highest dose activity change, negative = inhibition, most hits filed as inhibitors; also: % is scaled to controls: 0 for no effect and ±100 for the full control effect
VDR viability: cell toxicity, VDR inhibitor hit counter-screen. shares compounds with VDR inhibitor. cytotoxicity counter-screen, cell viability, qHTS. Potency, µM (doses to about 48.3 µM), for the others: top-dose activity change, negative = cytotoxicity, actives largely listed as cytotoxic. 18% of 840 active. AID 602204;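 also: plate controls were DMSO for no effect and high-concentration cycloheximide for full effect; nearly all actives have a fitted effect of over 75% in size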
* marks the source's active call; other numbers are inactive results; [ ] = remark or other dose. Only some compounds are listed: those with a hit (about 1.8% of all), similar ones and a draw of the others. Calls follow the shape of the dose curve; as a rule, active = well fitted curve in the direction sought with a large enough effect; inconclusive = small, poorly fitted or top-dose-only effect, or another doubt; inactive = no such curve, though single readings can be large; an effect the other way counts as inactive or inconclusive. Potency is read from the fitted curve at half-maximal effect.

Results for O=C(O)Cn1c(O)c(C2=c3ccccc3=NC2=O)sc1=O ?
TrxR1 substrate: -6%; rTrxR1 inhibitor: -14%; GCN5L2 inh: 0%; VDR inhibitor: 10µM*; VDR confirm: 13*; VDR FP fluor: inconclusive; VDR bla: 14%; VDR viability: 10%

What do the screens show for `COc1ccc(Cn2c(SCc3ccc(C(=O)NC4CCCC4)cc3)nc3cccnc32)cc1`?
TrxR1 substrate: 8%; rTrxR1 inhibitor: 1%; GCN5L2 inh: 0%; VDR inhibitor: 7%

What do the screens show for `Cc1ccc(NC(=O)/C(=C\c2ccco2)NC(=O)c2ccco2)cc1`?
TrxR1 substrate: -4%[57.1 µM]; rTrxR1 inhibitor: inconclusive; GCN5L2 inh: -5%; VDR inhibitor: inconclusive

How did O=C(O)CC1=C(O)C(=O)N(c2ccccc2)C1c1ccc(Br)cc1 (configuration not stated) do in these assays?
TrxR1 substrate: 1%; rTrxR1 inhibitor: inconclusive; GCN5L2 inh: -8%; VDR inhibitor: -27%

How did O=C(O)c1cccc(Nc2cc(Cl)c3nonc3c2[N+](=O)[O-])c1 do in these assays?
TrxR1 substrate: -17%; rTrxR1 inhibitor: 1.4µM*; GCN5L2 inh: -9%; VDR inhibitor: 13µM*; VDR confirm: 8.4*; VDR FP fluor: 20µM*; VDR bla: 31%; VDR viability: -4%

What do the screens show for `Cc1ccc2nc(-c3ccc(C)c(NC(=O)COc4ccccc4Cl)c3)oc2c1`?
TrxR1 substrate: 1%; rTrxR1 inhibitor: 10%

How did Cc1ccc2nc(N(CCN3CCOCC3)C(=O)CCS(=O)(=O)c3ccccc3)sc2c1 do in these assays?
TrxR1 substrate: 1%; rTrxR1 inhibitor: -28%; GCN5L2 inh: -7%; VDR inhibitor: 1%

What do the screens show for `CCOC(=O)c1ccc(S(=O)(=O)Nc2cc(S(=O)(=O)N3CCOCC3)ccc2O)cc1`?
TrxR1 substrate: 4%; rTrxR1 inhibitor: 9%; GCN5L2 inh: inconclusive; VDR inhibitor: 45µM*; VDR confirm: 8.4*; VDR FP fluor: inconclusive; VDR bla: 0%; VDR viability: 3%

Results for Cc1ccc(S(=O)(=O)c2nc(S(C)(=O)=O)sc2N2CCC(C(N)=O)CC2)cc1 ?
TrxR1 substrate: -4%; rTrxR1 inhibitor: -4%; GCN5L2 inh: 0%; VDR inhibitor: 0%

How did Cc1c(N=C2SCC(=O)N2/N=C\c2ccc(Br)cc2)c(=O)n(-c2ccccc2)n1C do in these assays?
TrxR1 substrate: 11%[57.1 µM]; rTrxR1 inhibitor: 24%[57.1 µM]; GCN5L2 inh: 2%; VDR inhibitor: -21%

Results for Cc1ccc(NS(=O)(=O)c2c(C)nc3sccn3c2=O)c(Cl)c1 ?
TrxR1 substrate: -4%; rTrxR1 inhibitor: 6%; GCN5L2 inh: -5%; VDR inhibitor: -12%

How did O=C(CCl)N(c1ccccc1)c1ccccc1 do in these assays?
TrxR1 substrate: 9%[57.1 µM]; rTrxR1 inhibitor: inconclusive; GCN5L2 inh: 0%; VDR inhibitor: inconclusive

What do the screens show for `C=CCOC(=O)N[C@H](c1ccco1)C(C(C)=O)C(C)=O`?
VDR inhibitor: 3%

How did CC(C)(C)n1ncc2c(=O)n(Cc3ccc([S+](=O)([O-])N4CCOCC4)cc3)cnc21 do in these assays?
TrxR1 substrate: -3%; rTrxR1 inhibitor: -10%

Results for CC(C)[C@@H]1CC[C@@H](C)C[C@@H]1P(=O)(c1ccccc1)c1ccccc1 ?
TrxR1 substrate: 1%[57.1 µM]; rTrxR1 inhibitor: 8%[57.1 µM]; GCN5L2 inh: -2%; VDR inhibitor: -4%

Results for Cc1nc2c3cc(F)ccc3n(Cc3ccccc3)c2s1 ?
TrxR1 substrate: 2%; rTrxR1 inhibitor: 17%; GCN5L2 inh: -4%; VDR inhibitor: 50µM*; VDR confirm: inconclusive; VDR FP fluor: inconclusive; VDR bla: inconclusive; VDR viability: 23%

Results for COc1ccc(C(C2C(=O)CC(C)(C)CC2=O)C2C(=O)CC(C)(C)CC2=O)cc1COCC(F)(F)F ?
TrxR1 substrate: 4%; rTrxR1 inhibitor: 7.9µM*; GCN5L2 inh: -1%; VDR inhibitor: 20µM*; VDR confirm: 6*; VDR FP fluor: inconclusive; VDR bla: 26%; VDR viability: 11%

Results for CC(C)Cn1c(=O)c2ccccc2n2c(CCC(=O)N3CCN(c4ccccc4)CC3)nnc12 ?
TrxR1 substrate: 1%; rTrxR1 inhibitor: 9%; GCN5L2 inh: -2%; VDR inhibitor: -22%

How did COc1ccc(/C=C2\SC(=O)NC2=S)cc1OC do in these assays?
TrxR1 substrate: -3%[57.1 µM]; rTrxR1 inhibitor: inconclusive; GCN5L2 inh: -4%; VDR inhibitor: 10µM*; VDR confirm: 3*; VDR FP fluor: 24%; VDR bla: 21%; VDR viability: -12%

How did Cc1ccc(C(C[N+](=O)[O-])Sc2ccc(N)cc2)cc1 (configuration not stated) do in these assays?
TrxR1 substrate: 7%[57.1 µM]; rTrxR1 inhibitor: inconclusive; GCN5L2 inh: -11%; VDR inhibitor: 13µM*; VDR confirm: 7.5*; VDR FP fluor: inconclusive; VDR bla: inconclusive; VDR viability: inconclusive

Results for Cc1ccc(/C(O)=C2/C(=O)C(=O)OC2c2ccc(Cl)cc2)cc1 (configuration not stated) ?
TrxR1 substrate: -11%; rTrxR1 inhibitor: inconclusive; GCN5L2 inh: inconclusive; VDR inhibitor: inconclusive; VDR confirm: 11*; VDR FP fluor: 10µM*; VDR bla: -1%; VDR viability: 15%

Results for CCOc1ccc(N/C(=C(/C(Cl)=C(Cl)Cl)[N+](=O)[O-])n2cncn2)cc1 ?
GCN5L2 inh: 0%

What do the screens show for `CCOC(=O)c1c(C2COc3ccccc3O2)csc1NC(=O)c1ccco1` (configuration not stated)?
TrxR1 substrate: 6%; rTrxR1 inhibitor: 27%; GCN5L2 inh: -29%; VDR inhibitor: inconclusive; VDR confirm: inconclusive; VDR FP fluor: 2.2µM*; VDR bla: -25%; VDR viability: -4%

What do the screens show for `Clc1ccc2c(ccc[n+]2CCC2CCCCC2)c1`?
TrxR1 substrate: 2%; rTrxR1 inhibitor: 11%
